{"source": "PubChem BioAssay AID435022", "about": "(Sanford-Burnham Center for Chemical Genomics, 2010)", "note": "Screen size: about 330,000 compounds; about 1,100 (0.33%) were called active. What follows is part of a selection rich in actives, with near analogues and random picks from the rest. A number with no mark means an inactive call. Rule as the data show it: active = inhibition above about 35%; inactive = the rest.", "data": [{"experiment": "lowers stimulated NF-kB luciferase signal in 697 B cells – cell-based, luminescence, uHTS, B-cell NF-kB inhibitor project, primary screen (AID 435022)", "conditions": "697 B-cell NF-kB luciferase reporter, PMA/ionomycin, 16 h; at 4 µM; active compounds read high", "values": [{"smiles": "CCCC(C)NC(=O)C1CCN(C(=O)C2CC(=O)N(c3ccc(C)cc3)C2)CC1", "note": "(stereo unspecified)", "inhibition": "10.2%"}, {"smiles": "CCN1C(=O)[C@H]2[C@@H](c3ccc(C)cc3)N3C(=O)N(c4cccc(Br)c4)C(=O)[C@@]3(CC)[C@H]2C1=O", "inhibition": "-2.44%"}, {"smiles": "COC(=O)C1=C(C(=O)c2ccc(C)cc2)C(c2ccccc2)n2nnnc2N1", "note": "(stereo unspecified)", "inhibition": "36.7% (active)"}, {"smiles": "Cc1cc(C(F)(F)F)nc(SCC(=O)Nc2nccs2)n1", "inhibition": "-18.2%"}, {"smiles": "COc1ccccc1NC(=O)C1=C(C)Nc2nnnn2C1c1cccc(Br)c1", "note": "(stereo unspecified)", "inhibition": "-22.3%"}, {"smiles": "Cc1cc(=O)oc2c(C(=O)c3ccccc3)c(OCC(N)=O)ccc12", "inhibition": "-14.5%"}, {"smiles": "COCCNC(=O)C1CCN(C(=O)C2CC(=O)N(c3ccc(C)cc3)C2)CC1", "note": "(stereo unspecified)", "inhibition": "-0.961%"}, {"smiles": "CCOc1ccccc1C1CC(c2ccc(Cl)cc2)Nc2nc(N)nn21", "note": "(stereo unspecified)", "inhibition": "-1.91%"}, {"smiles": "Cc1cc(C)nc(N2CCC(C(=O)Nc3ccc4c(c3)OCCO4)CC2)n1", "inhibition": "-5.99%"}, {"smiles": "CC1=C(C(=O)OC2CCCCC2)C(c2cccnc2)n2ncnc2N1", "note": "(stereo unspecified)", "inhibition": "-21.7%"}, {"smiles": "CCOc1ccc(C(c2c(C)[nH][nH]c2=O)c2c(C)[nH][nH]c2=O)cc1OCC", "inhibition": "35.5% (active)"}, {"smiles": "COc1ccc(S(=O)(=O)N2CCN(C(=O)c3cccs3)CC2)cc1OC", "inhibition": "10.3%"}, {"smiles": "CCn1c(O)c(N=NC(=O)c2cccc(S(=O)(=O)N3CCCCC3)c2)c2ccccc21", "inhibition": "-4.54%"}, {"smiles": "O=C(CN1C(=O)c2ccccc2S1(=O)=O)N1CCc2ccccc21", "inhibition": "62.7% (active)"}, {"smiles": "COc1ccc(CNc2nc(NCc3ccc(OC)cc3)c3ncn(C4CCCC4)c3n2)cc1", "inhibition": "-55.3%"}, {"smiles": "Cc1ccccc1Cn1c2ccccc2c2cnn(CC(=O)NCc3ccco3)c(=O)c21", "inhibition": "-4.9%"}, {"smiles": "CCCNC(=O)c1ccc(N2CCC3(CC2)CC(c2ccc(Cl)cc2)=NO3)c([N+](=O)[O-])c1", "inhibition": "-1.96%"}, {"smiles": "Cc1[nH]nc(SCC(=O)NCC(C)C)c1[N+](=O)[O-]", "inhibition": "9.07%"}, {"smiles": "COc1ccc(CCNC(=S)N2CCN(S(=O)(=O)c3ccc(F)cc3)CC2)cc1", "inhibition": "-1.95%"}, {"smiles": "O=C(CN1CCN(c2ccc(O)cc2)CC1)NC1CCCc2ccccc21", "note": "(stereo unspecified)", "inhibition": "6.1%"}, {"smiles": "Cn1c(=O)c2c(nc(N3CCCCCC3)n2CC(O)COc2ccc(Cl)cc2)n(C)c1=O", "note": "(stereo unspecified)", "inhibition": "-3.4%"}, {"smiles": "CN(C(=O)COc1nnc(-c2cccs2)c(-c2cccs2)n1)c1ccccc1", "inhibition": "2.99%"}, {"smiles": "O=C(C(NS(=O)(=O)c1cccc2nsnc12)c1ccccc1)N1CCN(c2ccccc2)CC1", "note": "(stereo unspecified)", "inhibition": "-0.239%"}, {"smiles": "O=C(NCCCN1CCOCC1)c1cc(-c2ccc(Cl)cc2)on1", "inhibition": "46.3% (active)"}, {"smiles": "Cn1c(CCCOc2ccc(Cl)cc2Cl)n[nH]c1=S", "inhibition": "-42.5%"}, {"smiles": "COc1ccc2[nH]c(C(=O)N/N=C/c3cc(OC)c(OC)c(OC)c3)cc2c1", "inhibition": "-5.61%"}, {"smiles": "Cc1ccc(-c2c[n+](CC(=O)Nc3ccccc3)c3n2CCC3)cc1", "inhibition": "-7%"}, {"smiles": "C=CC1=C(C(=O)O)N2C(=O)[C@@H](NC(=O)/C(=N/OCC(=O)O)c3csc(N)n3)[C@H]2SC1", "inhibition": "21.7%"}, {"smiles": "Cn1c(-c2ccc(F)cc2)cc2onc(-c3ccccc3Cl)c2c1=O", "inhibition": "-275%"}, {"smiles": "CC12CN3CCN(CC(C3)/C1=N\\NC(=O)c1ccccc1N)C2", "inhibition": "-5.67%"}, {"smiles": "O=C(Nc1ccccc1N1CCN(C(=O)c2ccccc2)CC1)c1ccco1", "inhibition": "6.77%"}, {"smiles": "Cc1cnc(C(=O)Oc2cccc(Cl)c2Cl)cn1", "inhibition": "9.86%"}, {"smiles": "COc1ccccc1OCc1nnc(SCC(N)=O)n1-c1ccccc1", "inhibition": "-18.9%"}, {"smiles": "Cn1c(=O)n(C)c2cc(C(=O)Nc3ccc(Br)cc3)ccc21", "inhibition": "9.51%"}, {"smiles": "Cc1ccccc1C(=O)NNC(=O)CN1C(=O)c2ccccc2C1=O", "inhibition": "8.67%"}, {"smiles": "O=C(O)C1=C[C@H](c2cccs2)C[C@H](OCCCCO)O1", "inhibition": "27.6%"}, {"smiles": "CC(NCc1cccs1)C(=O)Nc1cc(Cl)cc(Cl)c1", "note": "(stereo unspecified)", "inhibition": "7.31%"}, {"smiles": "O=C(C1CCC1)N1CCc2cc(S(=O)(=O)NCc3cccnc3)ccc21", "inhibition": "-30.3%"}, {"smiles": "CN(C)c1ccc(-n2cccc2/C=N/n2cnnc2)cc1", "inhibition": "-4.94%"}, {"smiles": "CC(C)n1cnc2c(Nc3cccc(Cl)c3)nc(N(CCO)CCCO)nc21", "inhibition": "-41.1%"}, {"smiles": "COc1ccc(/C=C2\\SC(=S)N(CCC(=O)Nc3ccccn3)C2=O)cc1OC", "inhibition": "47.5% (active)"}, {"smiles": "O=C(CNC(=O)Cc1ccccc1)NCC(=O)OCC(=O)c1ccccc1Cl", "inhibition": "12.5%"}, {"smiles": "CCn1c(O)c(N=NC2=NC(=O)CS2)c2cc(C)ccc21", "inhibition": "44.4% (active)"}, {"smiles": "CCOC(=O)C1CCN(C(=O)C2(NC(=O)Nc3cccc(F)c3)CCCCC2)CC1", "inhibition": "14%"}, {"smiles": "COC(=O)c1ccc(C2C3=C(Nc4nnnn42)c2ccccc2OC3)cc1", "note": "(stereo unspecified)", "inhibition": "3.54%"}, {"smiles": "CSc1ncccc1C(=O)OCc1ccc(Br)cc1", "inhibition": "5.14%"}, {"smiles": "C[C@@]12C(=O)N(c3cccc(Br)c3)C(=O)N1[C@H](c1ccc(Cl)cc1)[C@@H]1C(=O)N(C3CCCCC3)C(=O)[C@@H]12", "inhibition": "-15.6%"}, {"smiles": "Cc1cc2ccccc2n1CCC(=O)O", "inhibition": "13.8%"}, {"smiles": "Cc1ccc(O)c(NC(=O)COc2cc(C)ccc2C)c1", "inhibition": "40.5% (active)"}, {"smiles": "CC1CCN(C(NC(=O)c2ccco2)C(=O)c2ccccc2)CC1", "note": "(stereo unspecified)", "inhibition": "-1.98%"}, {"smiles": "O=C(CSC1=NS(=O)(=O)c2cc(F)ccc2N1)Nc1ccccc1F", "inhibition": "1.35%"}, {"smiles": "CN1CCN(CCCCOc2ccccc2-c2ccccc2)CC1", "inhibition": "-15%"}, {"smiles": "Cc1ccc(/C=C2/SC(=S)N(CCC(=O)NCCCN3CCOCC3)C2=O)cc1", "inhibition": "-16.3%"}, {"smiles": "C/C(=N\\Nc1nc(Nc2ccccc2)nc(N2CCOCC2)n1)c1cccs1", "inhibition": "39.3% (active)"}, {"smiles": "CC(C)(C)c1cnnn1-c1ccc([N+](=O)[O-])cc1", "inhibition": "12.8%"}, {"smiles": "COc1ccc(NC(=O)Nc2ccc3c(c2)C(=O)N([C@H](C)CO)C[C@H](C)[C@@H](CN(C)C(=O)Nc2ccc4c(c2)OCO4)O3)cc1", "inhibition": "-1.97%"}, {"smiles": "CCOc1cc(C(=O)N2CCc3cc(OC)c(OC)cc3C2)ccc1OC(F)F", "inhibition": "39.7% (active)"}, {"smiles": "O=C(Cn1cnc2ccccc2c1=O)NNC(=O)c1ccccc1F", "inhibition": "1.67%"}, {"smiles": "CC(C)(C)c1ccc(Oc2ccc(N)cc2)cc1", "inhibition": "79% (active)"}, {"smiles": "CCCCc1nnc(NC(=O)CSc2nc(N)cc(=O)[nH]2)s1", "inhibition": "13.3%"}, {"smiles": "O=C(CSc1nc(Nc2ccccc2)nc(N2CCOCC2)n1)Nc1cc(Cl)ccc1O", "inhibition": "-4.18%"}, {"smiles": "N=c1n(CCc2ccccc2)c2ccccc2n1Cc1ccccc1F", "inhibition": "-56.4%"}, {"smiles": "Cc1cccc(C(=O)Nc2ccc(C(=O)/C=C/c3cccs3)cc2)c1", "inhibition": "6.21%"}, {"smiles": "Cn1nccc1C(=O)NC1CCCc2c1cnn2-c1ccc(F)cc1F", "note": "(stereo unspecified)", "inhibition": "36.2% (active)"}, {"smiles": "CC(=O)Nc1ccc(C(=O)CSc2nnc(Cc3ccccc3)o2)cc1", "inhibition": "8.22%"}, {"smiles": "CNc1ccc([N+](=O)[O-])cc1C(=O)O", "inhibition": "-7.67%"}, {"smiles": "COc1cc(F)c(C2=CC(=O)CC(C)(C)C2)cc1F", "inhibition": "4.27%"}, {"smiles": "CC1CCN(S(=O)(=O)c2ccc3c(c2)n(C)c(=O)n3C)CC1", "inhibition": "7.77%"}, {"smiles": "COc1ccc(NC(=O)CSc2nc(SC)ns2)c(OC)c1", "inhibition": "-40%"}, {"smiles": "Cn1c(=O)cc(SCC(=O)N2CCN(C(=O)c3ccco3)CC2)c2ccccc21", "inhibition": "-1.63%"}, {"smiles": "COc1ccc(CNC(=O)C2CCC(CNc3c(N4CCOCC4)c(=O)c3=O)CC2)cc1", "note": "(stereo unspecified)", "inhibition": "-4.3%"}, {"smiles": "COC1(C2=NCCN2)COc2ccccc2O1", "note": "(stereo unspecified)", "inhibition": "17.1%"}, {"smiles": "O=C(O)CCn1c(Cc2ccccc2)nc2ccccc21", "inhibition": "5.45%"}, {"smiles": "CC(=O)c1c(C)[nH]c(C(=O)COC(=O)c2cccc(S(=O)(=O)N(C)c3ccccc3)c2)c1C", "inhibition": "-50%"}, {"smiles": "CC1CN(C(=S)Nc2ccc(Br)cc2Cl)CC(C)O1", "note": "(stereo unspecified)", "inhibition": "-8.08%"}, {"smiles": "COc1ccc(CNC(=O)Cc2ccc(-c3ccccc3)cc2)cc1OC", "inhibition": "8.2%"}, {"smiles": "O=c1[nH]c(-c2ccccc2)c(-c2ccccc2)[nH]1", "inhibition": "35.4% (active)"}, {"smiles": "Cc1ccc(C)c(OCC(=O)NNC(=O)C2CCC2)c1", "inhibition": "0.932%"}, {"smiles": "CC(=O)c1nc(N2C(=O)C3CC=C(C)CC3C2=O)sc1C", "note": "(stereo unspecified)", "inhibition": "23.1%"}, {"smiles": "Cc1cccc(Nc2nc(NCCO)nc(N3CCCC3)n2)c1", "inhibition": "4.82%"}, {"smiles": "OCCN1CCN(C(=S)c2ccc(-c3ccccc3)cc2)CC1", "inhibition": "55.1% (active)"}, {"smiles": "CC(NC(=S)Nc1ccc(OC(F)F)cc1)c1ccc(F)cc1", "note": "(stereo unspecified)", "inhibition": "2.48%"}, {"smiles": "COc1ccc(C(=O)n2nc(C)c(Br)c2C)cc1OC", "inhibition": "-0.0717%"}, {"smiles": "CCOC(=O)CSc1nnc(CNC(=O)c2cccs2)n1-c1ccccc1", "inhibition": "9.72%"}, {"smiles": "Cc1oc2c(C)c3oc(=O)c(CC(=O)N[C@@H](CC(C)C)C(=O)N[C@@H](Cc4ccccc4)C(=O)O)c(C)c3cc2c1C", "inhibition": "22.3%"}, {"smiles": "COc1cc2c(cc1OC)CN(C(=O)c1ccc(S(=O)(=O)N3CCCCCC3)cc1)CC2", "inhibition": "22.3%"}, {"smiles": "CCCc1nc2c(C)cc(-c3nc4ccccc4n3C)cc2n1Cc1ccc(-c2ccccc2C(=O)O)cc1", "inhibition": "44.7% (active)"}, {"smiles": "CC(=O)c1nc2ccccc2n1Cc1ccccc1", "inhibition": "3.31%"}, {"smiles": "C=CCOc1ccc(/C=C2\\SC(=S)N(CCC(=O)O)C2=O)cc1", "inhibition": "62.4% (active)"}, {"smiles": "CCOc1ccc(NC(=O)CN(C)C(=O)c2cccc(S(=O)(=O)N3CCCC3)c2)cc1OCC", "inhibition": "10.1%"}, {"smiles": "C=CCN1C(=NC(=O)COc2ccccc2)SC2CS(=O)(=O)CC21", "note": "(stereo unspecified)", "inhibition": "-20.6%"}, {"smiles": "COc1ccc(OCC(=O)N2CCN(C(=O)c3cccs3)CC2)cc1", "inhibition": "26.7%"}, {"smiles": "CCOC(=O)N1CCN(S(=O)(=O)c2ccc(-n3cnnn3)cc2)CC1", "inhibition": "-11.9%"}, {"smiles": "CCOc1ccc(C(=O)Nc2cc(Cl)ccc2-n2cncn2)cc1OC", "inhibition": "14%"}, {"smiles": "CC1CCCCN1C(=O)Cn1c(=O)oc2cc(S(=O)(=O)N3CCCCC3)ccc21", "note": "(stereo unspecified)", "inhibition": "4.87%"}, {"smiles": "O=C(Nc1ccc(-c2csc(Nc3cccc(C(F)(F)F)c3)n2)cc1)c1cccc(C(F)(F)F)c1", "inhibition": "-26.3%"}, {"smiles": "COc1ccc(CNC(=O)C2CCN(S(C)(=O)=O)CC2)cc1", "inhibition": "3.89%"}, {"smiles": "CNC(=O)c1ccc(NC(=O)c2cccc(C(F)(F)F)c2)cc1", "inhibition": "40.3% (active)"}, {"smiles": "COc1ccc(C(=O)n2nc(-c3ccc(Cl)cc3)nc2N)cc1OC", "inhibition": "39.3% (active)"}, {"smiles": "Cc1ccc(C)c(NC(=O)CN(C)C(=O)COc2ccc3ccccc3c2)c1", "inhibition": "1.04%"}, {"smiles": "CCOc1ccc(C(C)NC(=O)CN2C(=O)NC3(CCCCC3)C2=O)cc1OCC", "note": "(stereo unspecified)", "inhibition": "-6.42%"}]}]}
